Assay results as given in PubChem BioAssay (NCI).
The panel holds about 79,000 compounds, 15% with a hit somewhere; the sample as a whole holds those more often. Values without a mark were called inactive. Active and inactive are the calls of the source. No stated cut-off is given here; in the data, active means growth inhibition above about 70%; inactive means the rest.

Columns and labels:
[1] = NCI Yeast Anticancer Drug Screen. Data for the rad52 strain (AID 147);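 further: 0% = growth of vehicle-treated control cultures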; conditions: S. cerevisiae rad52 mutant growth inhibition, stronger effect = higher value
Procedure, shortened: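 Screen used a yeast mutant impaired in DNA repair. After compound exposure, growth was measured. Values reflect inhibition compared with vehicle-treated cells.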

[2] = NCI Yeast Anticancer Drug Screen. Data for the wt1 strain (AID 149);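 further: 0% = growth of vehicle-treated wt1 cultures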; conditions: S. cerevisiae wt1 strain (SPY 50644) growth inhibition, stronger effect = higher value
Procedure, shortened: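 Yeast wt1 strain exposed to compounds; growth inhibition measured relative to vehicle-treated controls.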

[3] = NCI Yeast Anticancer Drug Screen. Data for the rad50EPP+ strain (AID 151);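 further: 0% = growth of vehicle-treated control cultures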; conditions: S. cerevisiae rad50 mutant strain, stronger effect = higher value
Procedure, shortened: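 Exposing the rad50EPP+ strain to each compound, growth was compared with vehicle-only cultures to give inhibition.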

[4] = NCI Yeast Anticancer Drug Screen. Data for the mgt1 strain (AID 153); conditions: S. cerevisiae mgt1 mutant growth inhibition, stronger effect = higher value
Procedure, shortened: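 Genetically defined yeast (mgt1) treated with compound; inhibition of growth expressed against vehicle-treated controls.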

[5] = NCI Yeast Anticancer Drug Screen. Data for the rad50 strain (AID 155);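 further: 0% = growth of vehicle-only cultures of the same strain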; conditions: S. cerevisiae rad50 strain growth inhibition, stronger effect = higher value
Procedure, shortened: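 Yeast carrying a defined DNA repair defect were exposed to test compounds, and growth was compared with vehicle-treated controls to give percent inhibition.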

[6] = NCI Yeast Anticancer Drug Screen. Data for the mec2-1 strain (AID 157); conditions: S. cerevisiae mec2-1 strain, stronger effect = higher value
Procedure, shortened: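 Readout is yeast growth inhibition, normalised to vehicle-treated controls, in the mec2-1 strain exposed to compound.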

[7] = NCI Yeast Anticancer Drug Screen. Data for the rad14 strain (AID 159);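 further: 0% = growth of vehicle-treated control cultures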; conditions: S. cerevisiae rad14 strain growth inhibition, stronger effect = higher value
Procedure, shortened: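 Yeast cells carrying a defined DNA-repair defect were exposed to compounds, and growth inhibition was calculated relative to vehicle-treated control cultures.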

[8] = NCI Yeast Anticancer Drug Screen. Data for the sgs1 mgt1 strain (AID 161);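 further: 0% = growth of cultures given vehicle only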; conditions: S. cerevisiae sgs1 mgt1 strain, stronger effect = higher value
Procedure, shortened: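 Yeast cells carrying a defined DNA-repair defect were exposed to test compounds. Growth inhibition was measured relative to vehicle-treated controls.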

[9] = NCI Yeast Anticancer Drug Screen. Data for the CLN2oe strain (AID 163);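 further: 0% = growth of vehicle-only control cultures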; conditions: S. cerevisiae CLN2oe strain, stronger effect = higher value
Procedure, shortened: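 Values reflect how much compound exposure reduced yeast growth, referenced to vehicle-exposed cells. Assay organism is a strain with a defined genetic change affecting cell-cycle control.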

[10] = NCI Yeast Anticancer Drug Screen. Data for the cln2 rad14 strain (AID 165);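 further: 0% = growth equal to vehicle treated cultures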; conditions: S. cerevisiae cln2 rad14 strain, stronger effect = higher value
Procedure, shortened: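 Relative to vehicle controls, growth inhibition of compound-treated cln2 rad14 yeast was recorded.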

[11] = NCI Yeast Anticancer Drug Screen. Data for the bub3 strain (AID 167); conditions: S. cerevisiae bub3 mutant strain, stronger effect = higher value
Procedure, shortened: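 Compounds were applied to a genetically altered yeast strain carrying a cell-cycle control defect. Growth inhibition was scored against vehicle-treated controls.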

[12] = NCI Yeast Anticancer Drug Screen. Data for the wt2 strain (AID 169);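 further: 0% = growth of vehicle-treated yeast cultures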; conditions: S. cerevisiae wt2 strain growth inhibition, stronger effect = higher value
Procedure, shortened: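 Values express reduction in yeast growth under compound treatment, referenced to vehicle-treated cells.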

[13] = NCI Yeast Anticancer Drug Screen. Data for the mlh1 strain (AID 171);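 further: 0% = growth of vehicle-treated control cultures of the same strain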; conditions: S. cerevisiae mlh1 strain growth inhibition, stronger effect = higher value
Procedure, shortened: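 Steps: expose the defined-mutant yeast strain to compound; expose a parallel culture to vehicle; measure growth; express compound effect as inhibition relative to the vehicle culture.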

[14] = NCI Yeast Anticancer Drug Screen. Data for the sgs1 strain (AID 173);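 further: 0% = growth of vehicle-only control cultures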; conditions: S. cerevisiae sgs1 mutant, stronger effect = higher value
Procedure, shortened: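 Treat defined-mutant yeast with compound; measure growth; calculate inhibition relative to vehicle-treated cells.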

[15] = NCI Yeast Anticancer Drug Screen. Data for the mlh1 rad18 strain (AID 175); conditions: S. cerevisiae mlh1 rad18 strain growth inhibition, stronger effect = higher value
Procedure, shortened: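 Test agents were incubated with a yeast strain of defined genotype (DNA damage repair defect). Inhibition of growth was derived by comparison with vehicle-exposed cultures.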

[16] = NCI Yeast Anticancer Drug Screen. Data for the rad18 strain (AID 177); conditions: S. cerevisiae rad18 mutant growth inhibition, stronger effect = higher value
Procedure, shortened: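 A genetically defined yeast mutant impaired in DNA damage repair was treated with test compounds, then its growth was measured against cultures receiving vehicle alone.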

[17] = at 5.0 µM (retest, dose inferred, filed as 0.5)
[18] = at 50.0 µM (retest, dose inferred, filed as 5.0)

SMILES: c1ccc2c(c1)ccn2CCc1c[nH]c2ccccc12
- growth inhibition ([1]; at 1.2 µM): -35%
- growth inhibition ([1]; at 3.7 µM): -37%
- growth inhibition ([1]; at 11.0 µM): -20%
- growth inhibition ([1]; at 33.0 µM): 31%
- growth inhibition ([1]; at 100.0 µM): 97% (active)
- growth inhibition ([2]; at 1.2 µM): -16%
- growth inhibition ([2]; at 3.7 µM): -31%
- growth inhibition ([2]; at 11.0 µM): -19%
- growth inhibition ([2]; at 33.0 µM): 21%
- growth inhibition ([2]; at 100.0 µM): 95% (active)
- growth inhibition ([3]; at 1.2 µM): -33%
- growth inhibition ([3]; at 3.7 µM): -5%
- growth inhibition ([3]; at 11.0 µM): 23%
- growth inhibition ([3]; at 33.0 µM): 41%
- growth inhibition ([3]; at 100.0 µM): 55%
- growth inhibition ([4]; at 1.2 µM): -26%
- growth inhibition ([4]; at 3.7 µM): -26%
- growth inhibition ([4]; at 11.0 µM): -4%
- growth inhibition ([4]; at 33.0 µM): 33%
- growth inhibition ([4]; at 100.0 µM): 96% (active)
- growth inhibition ([5]; at 1.2 µM): -20%
- growth inhibition ([5]; at 3.7 µM): -20%
- growth inhibition [5, 17]: -13%
- growth inhibition ([5]; at 11.0 µM): -5%
- growth inhibition ([5]; at 33.0 µM): 34%
- growth inhibition [5, 18]: 48%
- growth inhibition ([5]; at 50.0 µM): 91% (active)
- growth inhibition ([5]; at 100.0 µM): 98% (active)
- growth inhibition ([6]; at 1.2 µM): -24%
- growth inhibition ([6]; at 3.7 µM): -23%
- growth inhibition [6, 17]: -5%
- growth inhibition ([6]; at 11.0 µM): -27%
- growth inhibition ([6]; at 33.0 µM): 0%
- growth inhibition [6, 18]: 1%
- growth inhibition ([6]; at 50.0 µM): 93.4% (active)
- growth inhibition ([6]; at 100.0 µM): 96% (active)
- growth inhibition ([7]; at 1.2 µM): -16%
- growth inhibition ([7]; at 3.7 µM): -29%
- growth inhibition ([7]; at 11.0 µM): -28%
- growth inhibition ([7]; at 33.0 µM): 6%
- growth inhibition ([7]; at 100.0 µM): 97% (active)
- growth inhibition [8, 17]: -10%
- growth inhibition [8, 18]: 25%
- growth inhibition ([8]; at 50.0 µM): 57.9%
- growth inhibition ([9]; at 1.2 µM): 7%
- growth inhibition ([9]; at 3.7 µM): 21%
- growth inhibition ([9]; at 11.0 µM): 12%
- growth inhibition ([9]; at 33.0 µM): 48%
- growth inhibition ([9]; at 100.0 µM): 95% (active)
- growth inhibition [10, 17]: -1%
- growth inhibition [10, 18]: 52%
- growth inhibition ([10]; at 50.0 µM): 91.7% (active)
- growth inhibition ([11]; at 1.2 µM): 15%
- growth inhibition ([11]; at 3.7 µM): 18%
- growth inhibition [11, 17]: -19%
- growth inhibition ([11]; at 11.0 µM): 39%
- growth inhibition ([11]; at 33.0 µM): 79% (active)
- growth inhibition [11, 18]: 70% (active)
- growth inhibition ([11]; at 50.0 µM): 89.7% (active)
- growth inhibition ([11]; at 100.0 µM): 95% (active)
- growth inhibition ([12]; at 1.2 µM): -29%
- growth inhibition ([12]; at 3.7 µM): -28%
- growth inhibition ([12]; at 11.0 µM): -20%
- growth inhibition ([12]; at 33.0 µM): 20%
- growth inhibition ([12]; at 100.0 µM): 97% (active)
- growth inhibition ([13]; at 1.2 µM): -18%
- growth inhibition ([13]; at 3.7 µM): -14%
- growth inhibition ([13]; at 11.0 µM): -6%
- growth inhibition ([13]; at 33.0 µM): 15%
- growth inhibition ([13]; at 100.0 µM): 97% (active)
- growth inhibition ([14]; at 1.2 µM): -38%
- growth inhibition ([14]; at 3.7 µM): -38%
- growth inhibition ([14]; at 11.0 µM): -20%
- growth inhibition ([14]; at 33.0 µM): 20%
- growth inhibition ([14]; at 100.0 µM): 95% (active)
- growth inhibition [15, 17]: 3%
- growth inhibition [15, 18]: 51%
- growth inhibition ([15]; at 50.0 µM): 91.4% (active)
- growth inhibition ([16]; at 1.2 µM): -42%
- growth inhibition ([16]; at 3.7 µM): -46%
- growth inhibition ([16]; at 11.0 µM): -23%
- growth inhibition ([16]; at 33.0 µM): 9%
- growth inhibition ([16]; at 100.0 µM): 98% (active)

SMILES: CC(/C=C/c1ccc([N+](=O)[O-])o1)=N/N1CC(CN2CCOCC2)OC1=O (stereo not drawn)
- growth inhibition ([1]; at 1.2 µM): -5%
- growth inhibition ([1]; at 3.7 µM): 5%
- growth inhibition ([1]; at 11.0 µM): 48%
- growth inhibition ([1]; at 33.0 µM): 94% (active)
- growth inhibition ([1]; at 100.0 µM): 98% (active)
- growth inhibition ([2]; at 1.2 µM): 2%
- growth inhibition ([2]; at 3.7 µM): 11%
- growth inhibition ([2]; at 11.0 µM): 36%
- growth inhibition ([2]; at 33.0 µM): 66%
- growth inhibition ([2]; at 100.0 µM): 96% (active)
- growth inhibition ([3]; at 1.2 µM): -4%
- growth inhibition ([3]; at 3.7 µM): 4%
- growth inhibition ([3]; at 11.0 µM): 34%
- growth inhibition ([3]; at 33.0 µM): 58%
- growth inhibition ([3]; at 100.0 µM): 76% (active)
- growth inhibition ([4]; at 1.2 µM): -2%
- growth inhibition ([4]; at 3.7 µM): -4%
- growth inhibition ([4]; at 11.0 µM): 12%
- growth inhibition ([4]; at 33.0 µM): 30%
- growth inhibition ([4]; at 100.0 µM): 85% (active)
- growth inhibition ([5]; at 1.2 µM): -9%
- growth inhibition ([5]; at 3.7 µM): -6%
- growth inhibition [5, 17]: 9%
- growth inhibition ([5]; at 11.0 µM): 35%
- growth inhibition ([5]; at 33.0 µM): 90% (active)
- growth inhibition [5, 18]: 90% (active)
- growth inhibition ([5]; at 50.0 µM): 91.8% (active)
- growth inhibition ([5]; at 100.0 µM): 97% (active)
- growth inhibition ([6]; at 1.2 µM): 2%
- growth inhibition ([6]; at 3.7 µM): 0%
- growth inhibition [6, 17]: 7%
- growth inhibition ([6]; at 11.0 µM): 1%
- growth inhibition ([6]; at 33.0 µM): 29%
- growth inhibition [6, 18]: 90% (active)
- growth inhibition ([6]; at 50.0 µM): 55.6%
- growth inhibition ([6]; at 100.0 µM): 94% (active)
- growth inhibition ([7]; at 1.2 µM): 4%
- growth inhibition ([7]; at 3.7 µM): 10%
- growth inhibition ([7]; at 11.0 µM): 55%
- growth inhibition ([7]; at 33.0 µM): 90% (active)
- growth inhibition ([7]; at 100.0 µM): 99% (active)
- growth inhibition [8, 17]: 22%
- growth inhibition [8, 18]: 93% (active)
- growth inhibition ([8]; at 50.0 µM): 91.3% (active)
- growth inhibition ([9]; at 1.2 µM): -9%
- growth inhibition ([9]; at 3.7 µM): -9%
- growth inhibition ([9]; at 11.0 µM): -2%
- growth inhibition ([9]; at 33.0 µM): 44%
- growth inhibition ([9]; at 100.0 µM): 90% (active)
- growth inhibition [10, 17]: 6%
- growth inhibition [10, 18]: 90% (active)
- growth inhibition ([10]; at 50.0 µM): 53.5%
- growth inhibition ([11]; at 1.2 µM): -6%
- growth inhibition ([11]; at 3.7 µM): -3%
- growth inhibition [11, 17]: 3%
- growth inhibition ([11]; at 11.0 µM): 2%
- growth inhibition ([11]; at 33.0 µM): 27%
- growth inhibition [11, 18]: 87% (active)
- growth inhibition ([11]; at 50.0 µM): 41.8%
- growth inhibition ([11]; at 100.0 µM): 94% (active)
